Assay outcomes: PubChem BioAssay, several laboratories
tim23-1 inh: tim23-1 yeast growth inhibition; inhibition, % at 20 µM; AID 463212; S. cerevisiae tim23-1 growth, BacTiter-Glo luminescence, 24 h; 1.3% of 330,000 active;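 active = growth inhibition of the mutant yeast at or above 50%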;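 note: temperature-sensitive mutant grown at 25 °C; plate controls were DMSO-treated mutant yeast for no effect and medium wells lacking yeast for full effect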
NLRP3 yeast inh: blocks the NALP3 inflammasome reconstituted in yeast; AID 2825; Yeast reconstituted NLRP3/ASC/caspase-1, beta-gal luminescence, 24 h; inhibition, % at 10 µM; 0.39% of 330,000 active;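 active = inhibition of 50% or more; inactive = inhibition below 50%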;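 note: plate controls were induced DMSO wells for no effect and uninduced yeast grown without galactose for full effect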
tim10-1 inh: inhibits growth of tim10-1 mutant yeast. S. cerevisiae tim10-1 ts strain growth, BacTiter-Glo, 24 h. inhibition, % at 20 µM. 2.2% of 330,000 active. AID 463190;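 active = inhibition of at least 40%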;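 note: mutant grown at 25 °C; 0% = DMSO wells with yeast and 100% = wells holding no yeast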
TIM10 inh: TIM10 yeast growth inhibition | S. cerevisiae TIM10 strain growth, BacTiter-Glo luminescence, 24 h | 1.4% of 330,000 active | inhibition, % at 10 µM;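 active = inhibition of 40% or more at the single tested concentration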;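 note: wild-type TIM10 isogenic control strain grown at permissive 25 °C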
CR mimetic SO: lowers age-related superoxide in aged yeast cells; superoxide response (% of plate mean), % at 10 µM; S. cerevisiae aged cells, superoxide DHE fluorescence; hits give low values; 0.18% of 330,000 active;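 active = superoxide response under a set limit, about three screen SD below normal, cut at about 65% in these data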;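 note: yeast aged for seven days with compound at 30 °C before DHE staining; 100% = average MFI of all compound-treated wells on the plate with controls excluded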
tim10-1 confirm: tim10-1 yeast growth inhibition, confirmed | inhibition, % at 20 µM | shares compounds with tim10-1 inh | 56% of 7,400 active | S. cerevisiae tim10-1 ts strain growth, BacTiter-Glo, 24 h | AID 463213;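 active = inhibition of yeast growth at or above a set limit in either of two repeat tests at 20 µM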;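 note: tim10-1 mutant grown at permissive 25 °C to find synthetic lethal compounds; 0% = DMSO yeast wells and 100% = medium wells without yeast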
tim10 confirm: TIM10 yeast growth inhibition, confirmed; S. cerevisiae tim10 strain growth, BacTiter-Glo luminescence, 24 h; AID 463215; 63% of 4,600 active; shares compounds with TIM10 inh; inhibition, % at 10 µM;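 active = inhibition of yeast growth at or above a set limit in either of two replicates at 10 µM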;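 note: this counterscreen used the strain with wild-type TIM10; 0% = yeast with DMSO and 100% = medium wells lacking yeast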
Active calls of the source: *; . = not tested or not shown. Hits are enriched below; roughly 3.8% of the tested compounds scored in any of these assays.

SMILES	tim23-1 inh	NLRP3 yeast inh	tim10-1 inh	TIM10 inh	CR mimetic SO	tim10-1 confirm	tim10 confirm
CCCCCC(=O)NC(=S)Nc1ccc(Cl)cn1	40	3	47*	44*	95	28*	6
COc1ccc(N=c2scc(C)n2CCCN2CCCC2=O)cc1	15	12	10	20	95	.	.
CCn1c(O)c(C(C#N)=C2N=c3ccccc3=N2)c2ccccc21	22	19	17	16	89	.	.
Cc1ccccc1OCCC(=O)N1CCN(S(=O)(=O)c2ccc(Cl)cc2)CC1	29	37	8	-8	114	.	.
FC(F)(F)c1cccc(Cc2noc(CN3CCC(c4ccncc4)CC3)n2)c1	45	10	44*	42*	112	42*	43*
CCOC(=O)C(C(=O)OCC)c1cc(Br)c2noc3c2c1C(=O)c1ccccc1-3	46	17	42*	44*	113	39*	27
COc1ccccc1N1CCN(C2CCN(C(=O)c3cccc(F)c3)CC2)CC1	-9	-14	-16	-11	107	.	.
COc1ccc(S(=O)(=O)N2CC(C)N(C(=O)N(C)C)C2C(C)C)cc1 (configuration not stated)	12	4	-1	20	105	.	.
COc1ccc(CN(Cc2ccccn2)S(=O)(=O)c2ccc(-n3cnnn3)c(OC)c2)cc1	15	6	14	4	106	.	.
COC(=O)CCCn1c(C)cc(C(=O)CCl)c1C	36	-77	45*	42*	102	37*	36*
COc1ccc(C(=O)n2c(SC)nc3cc4c(cc32)OCCO4)cc1	44	26	43*	47*	113	37*	21
CC1(C)Cc2c(ccc3ccccc23)C(=O)N1	13	12	7	11	100	.	.
O=C1S/C(=C\c2ccc(Cl)cc2)C(=O)N1CCn1cnnn1	37	23	43*	43*	98	35*	18
Cc1[nH]nc2c1-c1nc3ccccc3nc1C(C)(C)C2	38	-3	44*	44*	101	35*	25
O=c1c2ccccc2nc2c3ccccc3c(NCc3ccccn3)nn12	35	15	71*	71*	107	65*	63*
CCOC(=O)C(C(=O)OCC)C(Nc1cccc(Br)c1)c1ccccc1 (configuration not stated)	42	44	55*	53*	93	37*	43*
CCC(=O)N1c2ccc(S(=O)(=O)NCc3ccccc3)cc2CC1C (configuration not stated)	21	14	29	-3	97	.	.
O=C(Nc1ccc2c(c1)CCCN2C(=O)c1cccs1)c1c(F)cccc1Cl	20	10	21	11	124	.	.
Cc1cccc(NC(=S)N2CCN(C(=O)c3ccco3)CC2)c1	-1	19	7	10	106	.	.
CCNC(=S)N/N=C(\C)c1ccc2ccccc2c1OC(F)F	32	28	47*	56*	110	-1	41*
S=C(NNc1cccc(Cl)c1)NC1CCCCC1	40	-1	49*	61*	97	41*	55*
Cc1nc2ccccn2c1C(=O)/C=C/c1cccc([N+](=O)[O-])c1	38	22	50*	52*	100	44*	54*
COc1ccc(C)cc1NC(=O)COC(=O)c1ccc([N+](=O)[O-])o1	45	-5	78*	88*	115	74*	-36
Cc1ccccc1-c1cc(-c2ccccc2O)n[nH]1	44	7	45*	65*	97	14	6
CCOC(=O)c1ccc(N2C(=O)CC(Sc3nnc(C)s3)C2=O)cc1 (configuration not stated)	38	28	55*	65*	112	78*	60*
SMILES	tim23-1 inh	NLRP3 yeast inh	tim10-1 inh	TIM10 inh	CR mimetic SO	tim10-1 confirm	tim10 confirm
Cc1cc(C)n2nc(Sc3ncccc3[N+](=O)[O-])nc2n1	1	18	28	13	123	.	.
CCOc1ccc(NC(=O)Cn2sc3nc(C)cc(C)c3c2=O)cc1	9	7	83*	46*	81	90*	88*
Cc1c(OC(=O)CNC(=O)OC(C)(C)C)ccc2c3c(c(=O)oc12)CCC3	41	-9	49*	45*	109	39*	47*
CN(C)c1ccc(/C=N/n2c(-c3ccccc3Br)n[nH]c2=S)cc1	44	6	42*	41*	101	24	24
O=C1CC(c2ccccc2)CC(O)=C1C=Nc1ccccc1 (configuration not stated)	25	26	24	-9	88	.	.
O=[N+]([O-])c1ccc2nc(-c3ccc(OC(F)F)cc3)cn2c1	-5	27	-15	-12	100	.	.
Cc1nn(-c2ccccc2)c2c1C1(C(=O)N(C)c3ccccc31)C(C#N)=C(N)O2 (configuration not stated)	39	-7	67*	41*	101	54*	30
Cc1cccc(NC(=O)c2cc3n(n2)C(C(F)(F)F)CC(c2ccc4c(c2)OCO4)N3)c1 (configuration not stated)	42	21	41*	62*	93	47*	60*
O=C(Nc1ccccc1)Nc1cccc(C(F)(F)F)c1	12	23	6	13	98	.	.
COC(=O)c1cc(-c2ccc(OC)cc2)n[nH]1	9	32	3	5	106	.	.
COc1ccc(NC(=O)N2CCCC(c3nc(-c4ccc(OC)cc4)no3)C2)cc1 (configuration not stated)	29	19	22	-5	110	.	.
CC1CCN(CC(CS(=O)(=O)c2ccc([N+](=O)[O-])cc2)N2CCC(C)CC2)CC1 (configuration not stated)	43	24	45*	60*	121	49*	48*
COc1cccc(OC)c1C(=O)NC(=S)NNC(=O)[C@H]1C[C@@H]1c1ccccc1	0	23	22	14	81	.	.
Cc1cc(C)cc(NC(=S)NC(=O)Cc2ccccc2)c1	47	23	44*	40*	86	30*	40*
C=CC[C@]12C=C(OC)C(=O)C(OC)=C1O[C@@H](c1ccc3c(c1)OCO3)[C@H]2C	24	14	15	9	97	.	.
CCOC(=O)C1(CCCc2ccccc2)CCN(C(=O)CCc2cnn(C)c2)CC1	39	3	53*	43*	99	41*	31
Cc1cc(/C=C(\C#N)C(=O)NC2CCCCCC2)c(C)n1C	18	0	25	18	105	.	.
CCn1nc(C)cc1-c1nnc(Sc2ncc([N+](=O)[O-])s2)n1C	8	24	66*	50*	100	72*	55*
CCCCn1c2nc3ccccc3nc2c2c(=O)n(CCC(C)C)cnc21	10	9	15	11	102	.	.
O=c1c(Cl)c(N/N=C/c2ccc(Cl)cc2)cnn1-c1ccccc1	15	28	47*	46*	107	26	9
